Screening data deposited in PubChem by National Center for Advancing Translational Sciences (NCATS).
Pf growth 96h: inhibits malaria parasite growth, 96 h | P. falciparum luciferase reporter growth, 96 h | Potency, µM (highest dose often 28.7 µM), for the others: top-dose activity change, negative = inhibition, hits mostly inhibitors | 320,000 tested, 6.9% active | AID 504834; note: potency is the fitted concentration of half-maximal effect; % is set by controls: 0 for no effect and ±100 for the full control effect
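Parasite growth measured via integrated firefly luciferase reporter in P. falciparum. Infected erythrocytes at 2% hematocrit, 0.05% parasitemia final were treated 96 hours at 37 C under 5% CO2, and luminescence was read.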
Shiga toxin inh: blocks Shiga toxin action in Vero cells; Vero cells, Shiga toxin protein synthesis inhibition reporter; 290,000 tested, 9.2% active; inhibition, % at 38.7 µM; in the data active = inhibition mostly above about 28%, no sharp cut-off; inactive = mostly below about 43%; note: 0% is about no effect
Giardia FBPA inh: blocks Giardia fructose-bisphosphate aldolase activity | A8B2U2 | purified Giardia FBPA | Potency, µM (doses to about 59.6 µM), inactives show at the top dose activity, negative = inhibition, hits mostly inhibitors | 290,000 tested, 0.71% active; note: potency is the fitted concentration of half-maximal effect; % is set by controls: 0 for no effect and ±100 for the full control effect; nearly all actives have a fitted effect of over 55% in size
Target sequence (A8B2U2 whole entry, looked up): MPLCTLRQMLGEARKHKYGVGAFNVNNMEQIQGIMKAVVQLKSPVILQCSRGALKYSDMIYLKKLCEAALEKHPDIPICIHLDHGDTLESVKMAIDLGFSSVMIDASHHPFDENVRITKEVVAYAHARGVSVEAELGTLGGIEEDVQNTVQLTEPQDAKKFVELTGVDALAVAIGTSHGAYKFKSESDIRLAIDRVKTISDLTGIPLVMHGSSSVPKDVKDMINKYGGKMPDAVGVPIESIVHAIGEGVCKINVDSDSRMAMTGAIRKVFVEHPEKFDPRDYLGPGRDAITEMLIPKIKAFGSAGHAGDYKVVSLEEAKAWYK
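40 nM FBPA preincubated 10 min at RT with compound (up to 57.5 uM final), then substrate plus GAPDH/TPI/NAD/arsenate coupling and diaphorase/resazurin added. Fluorescence read after 20 min at RT, 525/598 nm.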
Pf growth 48h: P. falciparum growth inhibition at 48 hours (one generation). AID 504832. 310,000 tested, 5.9% active. Potency, µM (highest dose often 28.7 µM), for the others: at the highest dose activity change, negative = inhibition, hits mostly inhibitors. P. falciparum luciferase growth in erythrocytes, 48 h; note: potency is the fitted concentration of half-maximal effect; % is set by controls: 0 for no effect and ±100 for the full control effect
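Parasite viability was followed by luminescence of a genomically integrated firefly luciferase. Cultures held 0.1% parasitemia at 2% hematocrit (final), incubated under 5% CO2 at 37 C.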
NS1 function inh: influenza NS1 inhibition; Potency, µM (top dose mostly 46.1 µM), for the others: top-dose activity, positive = more growth; 270,000 tested, 0.4% active; calls by dose curve; note: potency is the fitted concentration of half-maximal effect; actives are rising curves; nearly all actives have a fitted effect of over 50% in size
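S. cerevisiae expressing influenza A NS1, grown in glucose, washed, then diluted 1:100 into pH 6.0 -URA galactose medium with 23 nl compound. Growth recovery read as OD600; NS1-free strain serves as control.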
CHX counter: counter-screen for Shiga toxin inhibitors: cycloheximide protein synthesis inhibition. cell reporter, cycloheximide protein synthesis inhibition counterscreen. max response, %. 300,000 tested, 12% active; in the data active = max response mostly above about 13%, no sharp cut-off; inactive = mostly below about 14%; note: read at 38.3 µM for the half of the compounds with a filed dose; 0% is about no effect
The depositor's hits bear a star; [ ] = remark or other dose. In the library only some 21% were active in any assay of this set; here they are far more common. Unless noted, calls come from the whole dose curve; as a rule, active = well fitted curve in the direction sought with a large enough effect; inconclusive = small, poorly fitted or top-dose-only effect, or another doubt; inactive = no such curve, though single readings can be large; an effect the other way counts as inactive or inconclusive.

How did NCC[C@H](N)C(=O)O do in these assays?
NS1 function inh: -1.4%

How did COCCC(=O)NC12CC3CC(CC(C3)C1)C2 do in these assays?
Shiga toxin inh: -6.6; Giardia FBPA inh: 1.3%; Pf growth 48h: 2.6%; NS1 function inh: -1.9%; CHX counter: -2.3

What do the screens show for `O=C(CSc1nnc(CNc2ccc(F)cc2)o1)c1ccccc1`?
Pf growth 96h: 14.7%; Shiga toxin inh: 32.5; Giardia FBPA inh: -15.2%; Pf growth 48h: inconclusive; NS1 function inh: -0.2%; CHX counter: 21.5*

Results for O=C1CC(c2cc(-c3ccccc3)no2)C1 ?
Pf growth 96h: 246.7%; Shiga toxin inh: 41.9*; Giardia FBPA inh: 12.6%; Pf growth 48h: 98.6%; NS1 function inh: 18.0%; CHX counter: 38.9*

What do the screens show for `CCOC(=O)c1cnc2cc(-c3ccc(C)cc3)nn2c1-c1ccccc1`?
Pf growth 96h: inconclusive; Shiga toxin inh: -3.9; Pf growth 48h: inconclusive; NS1 function inh: 7.6%; CHX counter: -2.5

What do the screens show for `COc1ccc(-c2nnc(SCC(=O)N3CCCC3)o2)cc1`?
Pf growth 96h: -18.0%; Shiga toxin inh: 66.6*; Giardia FBPA inh: 1.1%; Pf growth 48h: 83.3%; NS1 function inh: 5.6%; CHX counter: 32.5*

What do the screens show for `CN(C)/C=C(\C#N)C(=O)N/N=C/c1ccc(Cl)cc1`?
Pf growth 96h: 54.0%; Shiga toxin inh: 14.1; Giardia FBPA inh: -25.6%; Pf growth 48h: 85.8%; CHX counter: 9.5

How did C/C(=N\Nc1ccc(C(=O)O)cc1)c1nc2ccccc2n1C do in these assays?
Pf growth 96h: inconclusive; Shiga toxin inh: -0.6; Giardia FBPA inh: 5.8%; Pf growth 48h: 209.9%; NS1 function inh: 3.1%; CHX counter: 6.4

What do the screens show for `CCCn1c(SCC(=O)NCc2ccco2)nc2c1c(=O)n(C)c(=O)n2C`?
Pf growth 96h: inconclusive; Shiga toxin inh: -8.0; Giardia FBPA inh: 1.1%; Pf growth 48h: -1.5%; NS1 function inh: 4.6%; CHX counter: -1.3

Results for CCc1ccc(-c2cc(-c3n[nH]c(=S)n3CC)c3ccccc3n2)cc1 ?
Pf growth 96h: 2.94µM*; Shiga toxin inh: 40.5*; Giardia FBPA inh: inconclusive; Pf growth 48h: inconclusive; NS1 function inh: 20.8%; CHX counter: 31.6*

How did COc1ccc(C(=O)CSc2nnc(-c3ccco3)c(-c3ccco3)n2)cc1 do in these assays?
Pf growth 96h: 1.47µM*; Shiga toxin inh: 19.8; Giardia FBPA inh: inconclusive; Pf growth 48h: -3.0%; NS1 function inh: 5.8%; CHX counter: 10.1

What do the screens show for `O=C(CCSc1ccc(Br)cc1)c1ccc(O)cc1`?
Pf growth 96h: 4.9%; Shiga toxin inh: 5.9; Giardia FBPA inh: 0.0%; Pf growth 48h: -2.8%; NS1 function inh: -95.3%; CHX counter: -1.5

What do the screens show for `Cc1ccc(Cl)cc1N(CC(=O)NC1CCCC1)C(=O)c1csnn1`?
Pf growth 96h: 14.4%; Shiga toxin inh: -4.2; Giardia FBPA inh: 8.2%; Pf growth 48h: 8.9%; NS1 function inh: -0.8%; CHX counter: -2.4

How did COc1ccc(Cn2c(O)c(/C=N/NC(=O)c3ccccc3)c(=O)[nH]c2=O)cc1 do in these assays?
Pf growth 96h: -27.7%; Shiga toxin inh: 74.9*; Giardia FBPA inh: inconclusive; Pf growth 48h: 11.7%; NS1 function inh: 27.7%; CHX counter: 37.3*

What do the screens show for `CC(=O)N[C@@H](Cc1c[nH]c2ccccc12)C(=O)NCc1ccccc1`?
Pf growth 96h: 32.0%; Shiga toxin inh: 15.5; Giardia FBPA inh: -4.1%; Pf growth 48h: 7.1%; NS1 function inh: 2.2%; CHX counter: 7.3

How did Cc1ccc(S(=O)(=O)Cn2nnnc2C(c2ccccc2)N2CCN(c3ncccn3)CC2)cc1 (stereo not given) do in these assays?
Pf growth 96h: 73.1%; Shiga toxin inh: -4.8; Giardia FBPA inh: 7.7%; Pf growth 48h: 9.28µM*; NS1 function inh: 13.2%; CHX counter: -3.0

Results for Clc1ccc(N2CCN(/N=C/c3cccnc3)CC2)cc1 ?
Pf growth 96h: 13.4%; Shiga toxin inh: -9.0; Giardia FBPA inh: -10.6%; Pf growth 48h: inconclusive; NS1 function inh: 9.8%; CHX counter: -2.7

How did CCN1C(=O)[C@H]2[C@@H](c3ccc(C)cc3)N3C(=O)N(c4ccccc4)C(=O)[C@@]3(CC)[C@H]2C1=O do in these assays?
Pf growth 96h: 26.8%; Shiga toxin inh: 28.0; Giardia FBPA inh: 4.5%; Pf growth 48h: 60.3%; NS1 function inh: 4.6%; CHX counter: 14.5*
